NPC1 promoter act: NPC1 promoter activation; hit rate 2.4% among 320,000; Potency, µM (highest dose often 9.22 µM), for inactives: at the highest dose activation, actives largely listed as activators; AID 485313; Huh7 NPC1 promoter luciferase reporter, 24 h; note: % of control where 0% means no effect; nearly all actives have a fitted effect of over 60% in size
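Luminescence read-out of NPC1 promoter-driven luciferase in stably transfected Huh7 cells; compounds delivered in DMSO and left 24 h at 37C, 5% CO2, qHTS titration format.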
p53 reactivation: restores transcriptional activity of mutant p53. hit rate 0.063% among 320,000. Potency, µM (highest dose often 92.2 µM), inactives show at the top dose activity change, positive = activation, actives largely listed as activators. H1299 p53-A138V BP100-luciferase reporter, luminescence, 24 h; note: % of control where 0% means no effect; nearly all actives have a fitted effect of over 45% in size
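H1299 (p53-null), stable ts p53-A138V + BP100-Luc; 1000 cells/well, Opti-MEM/10% FBS; cpd 4 pt, 1:5; 24 h, 37 deg C, 5% CO2; detection reagent 10 min RT; luminescence.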
FLuc modulator: firefly luciferase modulation, counter-screen for miR-21 project; P08659; AID 588342; purified FLuc, Km substrates, luminescence inhibition; hit rate 6.9% among 360,000; Potency, µM (top dose mostly 57.5 µM), inactives show at the highest dose activity change, negative = inhibition, most hits filed as inhibitors;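 note: plate controls were vehicle for no effect and reference inhibitor for full effect; nearly all actives have a fitted effect of over 55% in size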
Target sequence (P08659 whole entry, looked up): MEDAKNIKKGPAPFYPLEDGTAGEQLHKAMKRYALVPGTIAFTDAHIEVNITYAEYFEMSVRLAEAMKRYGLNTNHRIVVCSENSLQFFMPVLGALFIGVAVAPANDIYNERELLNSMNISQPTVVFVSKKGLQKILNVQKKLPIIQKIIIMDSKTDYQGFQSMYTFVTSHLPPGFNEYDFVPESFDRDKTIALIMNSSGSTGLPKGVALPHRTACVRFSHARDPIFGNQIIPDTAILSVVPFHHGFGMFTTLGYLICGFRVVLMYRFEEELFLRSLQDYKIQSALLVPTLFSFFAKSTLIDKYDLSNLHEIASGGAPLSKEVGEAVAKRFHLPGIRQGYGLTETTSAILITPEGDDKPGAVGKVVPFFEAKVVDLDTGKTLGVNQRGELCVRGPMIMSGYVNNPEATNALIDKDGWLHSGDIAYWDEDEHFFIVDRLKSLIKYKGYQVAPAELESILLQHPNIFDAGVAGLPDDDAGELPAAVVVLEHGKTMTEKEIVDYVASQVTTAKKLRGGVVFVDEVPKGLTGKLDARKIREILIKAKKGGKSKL
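Purified P. pyralis luciferase (10nM final) with 10uM D-luciferin and 10uM ATP (Km levels) in 50mM Tris acetate pH 7.5, 10mM Mg acetate, 0.01% Tween-20, 0.05% BSA; qHTS 6-point titration, ~60 µM downward; luminescence read.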
SMN2 splice enh: SMN2 splice variant enhancement; HEK293 SMN2-luciferase splicing reporter, luminescence, 30-36 h; Potency, µM (titrated, usually from 46.1 µM), for inactives: at the highest dose activity change, positive = activation, most hits filed as activators; hit rate 2.8% among 210,000; AID 1458; note: % of control where 0% means no effect; nearly all actives have a fitted effect of over 55% in size
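qHTS luciferase splicing reporter: luminescence rises when SMN2 exon 7 is included in transfected HEK293 cells. Compound exposure lasted 30-36 h at 37C, with 4.5 mM final sodium butyrate as control, followed by a ONE-Glo read.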
ELG1 genotoxic: inducers of genotoxicity in HEK293T ELG1-luciferase cells. HEK293T ELG1-luciferase reporter, luminescence, 16 h. hit rate 1.3% among 330,000. Potency, µM (titrated, usually from 46 µM), without a hit: at the top dose activity change, positive = activation, hits mostly activators; note: % of control where 0% means no effect; nearly all actives have a fitted effect of over 60% in size
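Quantitative HTS format in 1536-well plates. HEK293T ELG1-luciferase reporter cells receive test compound and are incubated 16 hr at 37 °C, 5% CO2; ONE-Glo added, 30 min room temperature, then luminescence read.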
Rab9 prom act: Rab9 promoter activation | Potency, µM (highest dose often 9.22 µM), inactives show at the highest dose activation, negative = inhibition, most hits filed as activators | hit rate 2.8% among 320,000 | Huh7 Rab9 promoter-luciferase reporter, luminescence, 24 h | AID 485297; note: % of control where 0% means no effect; nearly all actives have a fitted effect of over 60% in size
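Luminescence from Amplite-detected luciferase (10 minutes, ambient) reports Rab9 promoter activation. Before that, stable Rab9-luciferase Huh7 cells (1500/well, reduced-serum OP-MEM I plus 10% FBS) were exposed to compound for 24 hours at 37C.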
Starred values were filed as active, the others as inactive; ? = inconclusive; nt = no result shown; [ ] = another dose, or the depositor's remark. This is a sample that favours compounds with a hit; in the whole collection about 7.4% have one here. Calls come from the whole dose curve; as a rule, active = well fitted curve in the direction sought with a large enough effect; inconclusive = small, poorly fitted or top-dose-only effect, or another doubt; inactive = no such curve, though single readings can be large; an effect the other way counts as inactive or inconclusive. Potency is the fitted concentration of half-maximal effect.

SMILES	NPC1 promoter act	p53 reactivation	FLuc modulator	SMN2 splice enh	ELG1 genotoxic	Rab9 prom act
COc1cc(/C=C2\C(=O)N(CCC#N)N=C2C)ccc1OCC(=O)Nc1ccccc1	2%	?	11µM*	16%	?	2%
CCCN1C(=O)c2cccc3c(N4CCCCC4)ccc(c23)C1=O	20%	8%	11µM*	6%[1.84 µM]	?	?
COCCCNC(=O)c1c(-c2ccccc2)c(-c2ccccc2)nn(C)c1=O	nt	nt	-6%	-9%	nt	nt
CC(=O)Nc1c(C(=O)c2ccccc2)oc2ccccc12	1%	1%	4%	nt	0%	5%
CCOC(=O)Cc1csc(N/N=C\c2ccc(N(C)C)cc2)n1	?	-2%	2.4µM*	nt	8%	29%
CC1(c2ccc(OC(F)F)cc2)NC(=O)N(CC(=O)N2c3ccccc3NC(=O)C2(C)C)C1=O (centres undefined)	-8%	-11%	-4%	nt	-3%	-2%
CCC(=O)O[C@H]1C(O[C@@H]2C(C)[C@H](O[C@H]3C[C@@](C)(OC)C(O)C(C)O3)C(C)C(=O)OC(CC)[C@@](C)(O)C(O)[C@H](C)C(=O)C(C)C[C@]2(C)O)OC(C)CC1N(C)C (some centres undefined)	nt	nt	nt	-13%	nt	nt
CCC(=O)Nc1cccc(NC(=O)c2ccc(C)cc2Cl)c1	21%	-2%	19µM*	28%	4%	?
CCn1c(/C=C/c2ccccc2[N+](=O)[O-])nc2ccccc2c1=O	-3%	-2%	?	-20%	3%	2%
O=C(O)CNC(=O)/C=C/c1ccc(Cl)cc1Cl	-3%	-2%	24µM*	-5%	-6%	6%
COc1ccc(C(=O)NC2CCCc3ccccc32)c(OC)c1OC (centres undefined)	-2%	-5%	3%	nt	-8%	0%
COc1ccc(C)cc1NC(=O)NCc1cccn1Cc1ccccc1	nt	nt	8%	nt	nt	nt
O=C(c1cc(COc2cccc(C(F)(F)F)c2)on1)N1C[C@@H]2CCC[C@H]1C2	-15%	17%	24µM*	nt	?	?
CCc1sc(C(=O)Nc2cccnc2)cc1Br	?	-12%	11µM*	nt	?	?
COC(=O)C1=C(O)/C(=C\c2sccc2C)N=C1C	-1%	?	?	1%	1%	-3%
COc1cccc(CC(=O)Nc2nc(-c3cc(OC)ccc3OC)cs2)c1	-6%	1%	-24%	-20%	-5%	23%
Cc1ccc2nc(NC(=O)[C@H](C)N3C(=O)C4CC=CCC4C3=O)sc2c1 (some centres undefined)	-14%	4%	17µM*	21%	5%	-21%
Cc1c(CC(=O)O)c(=O)oc2cc(OCc3ccc(F)cc3Cl)ccc12	-1%	6%	17µM*	nt	6%	3%
O=[N+]([O-])c1ccc(/C=C/c2ccc3cccc([N+](=O)[O-])c3n2)cc1	0%	11%	-3%	-41%	4%	10%
COc1ccc(C2=Nc3ccccc3OC2)cc1	1.6µM*	?	0.85µM*	?	0.52µM*	1.6µM*
COc1cc(CN(C(=O)c2ccccc2[N+](=O)[O-])c2ccccn2)cc(OC)c1OC	nt	nt	-2%	nt	nt	nt
CC12COC3(C(=O)Nc4ccc5ccccc5c4)CC1CCC32C (centres undefined)	?	12%	15µM*	11µM*	?	?
CC12CCC(=O)N1C(C(=O)Nc1nc3ccc(F)cc3s1)CS2 (centres undefined)	0%	?	?	nt	0%	0%
Cc1ccc(C(C)C)c(OC(C)C(=O)NCC2(N(C)C)CCCCC2)c1 (centres undefined)	nt	nt	-5%	nt	nt	nt
Cc1nc(N2N=C(c3ccc(Cl)cc3)CC2c2ccco2)sc1C(=O)N(C)C (centres undefined)	-1%	0%	15µM*	10%	1%	2%
SMILES	NPC1 promoter act	p53 reactivation	FLuc modulator	SMN2 splice enh	ELG1 genotoxic	Rab9 prom act
O=C(NCCS(=O)(=O)N1CCN(c2ccc(F)cc2)CC1)c1cc(=O)c2ccccc2o1	nt	nt	-2%	nt	nt	nt
CCN(Cc1ccccc1)C(=O)C1CCN(S(=O)(=O)c2ccc3c(c2)CCCN3C(C)=O)CC1	nt	nt	-2%	nt	nt	nt
Nc1c(-c2ccccc2)cnc2cc(-c3ccccc3)nn12	1.4µM*	?	0.6µM*	4.5µM*	2.6µM*	0.71µM*
Cc1ccc(NC(=O)COc2ccccc2)cc1Cl	-5%	nt	?	nt	15%	0%
COc1ccc(-c2nc3c(c4c2C[C@H](c2ccccc2)OC4)CN(C(=O)Nc2cccc(C#N)c2)CC3)c(C)c1	nt	nt	nt	-37%[9.22 µM]	nt	nt
CC(=N/O)/C(C)=N\NC(=O)c1ccccn1	30%	4%	-20%	?	?	?
CCOC(=O)C1C(=O)C=C(c2ccc(C)cc2)CC1c1cccc([N+](=O)[O-])c1 (centres undefined)	-4%	-16%	11µM*	nt	-6%	0%
COc1cc(/C=C/C(=O)OCC(=O)N2CCN(S(=O)(=O)c3ccc(C)cc3C)CC2)cc(Cl)c1OC	-6%	-1%	-1%	nt	2%	-3%
Cc1ccc(NC(=S)NC(=O)C2CCC2)cc1C	1.4µM*	?	9.5µM*	nt	?	4µM*
COc1ccc(C(=O)/C=C2\NCC3c4ccccc4CCN3C2=O)cc1 (centres undefined)	23%	3%	6µM*	9%	0%	?
COc1ccc(OC)c(CCNC(=O)c2cc3cccc4c3n2CC(C)S4)c1 (centres undefined)	nt	nt	2%	nt	nt	nt
Cc1cccc(SCC(=O)Nc2ccc3c(c2)OCCO3)c1	2µM*	-15%	?	nt	-1%	4µM*
Nc1ccc(/C=C/c2ccc3ncccc3c2)cc1	0.45µM*	0%	0.3µM*	nt	?	0.28µM*
O=[N+]([O-])c1cccc(S(=O)(=O)Nc2cccc(-c3ccc(N4CCCC4)nn3)c2)c1	-2%	8%	9.5µM*	nt	?	12%
COc1cccc(-c2noc(COc3ccccc3Cl)n2)c1	nt	nt	11µM*	?	nt	nt
Cc1c(NC(=O)c2cc(-n3cnnc3)ccc2Cl)cccc1-c1nc2ccccc2o1	0%	-3%	3.8µM*	7%	-1%	-2%
COc1ccccc1N1CCN(c2ncnc3c2oc2ccccc23)CC1	-24%	?	27µM*	nt	?	-20%
CNC(=O)c1cc2c(s1)-c1ccccc1CC2	?	-5%	19µM*	7.9µM*	?	?
c1ccc(-c2nc3cc4ccccc4cc3[nH]2)nc1	0.63µM*	-2%	0.11µM*	0.45µM*	0.23µM*	0.63µM*
COc1ccc(OC)c(NC(=O)Nc2ccc(Cl)cc2)c1	1%	2%	19µM*	-5%	-2%	7%
Cc1cc(C)cc(-n2cccc2/C=C2/C(=N)N3C(=NC2=O)SN=C3S(C)(=O)=O)c1	-6%	1%	13µM*	-20%	-3%	3%

Compound activity from PubChem.
